Experimental data as given in PubChem BioAssay (NCATS).
Inconclusive results are not listed. Active and inactive are the calls of the source. Unless noted, calls come from the whole dose curve; as a rule, active = well fitted curve in the direction sought with a large enough effect; inconclusive = small, poorly fitted or top-dose-only effect, or another doubt; inactive = no such curve, though single readings can be large; an effect the other way counts as inactive or inconclusive.

Assays:
[1] = molecular target: Lysosomal acid glucosylceramidase (Homo sapiens) (UniProt P04062); experiment: Glucocerebrosidase-p2 (AID 348; in the data active = potency below about 10 µM; note: potency is the fitted concentration of half-maximal effect); conditions: purified GBA, blue fluorogenic substrate, 40 min
Summary of the method: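 Normal human glucocerebrosidase (0.2 nM) with blue fluorogenic substrate (80 uM final) in citrate/phosphate pH 5.9 with 10mM sodium taurocholate, 0.01% tween-20; 40 min RT, NaOH/glycine stop; fluorescence Ex 365/Em 440; AC50 from a titration from 0.6 nM upwards.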

[2] = AP1 Signaling Pathway (AID 357; active = well fitted curve in either direction with a large enough effect, not every such curve was filed as active;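 note: ME-180 reporter cells stimulated with EGF at its EC50 level; % is set by controls: 0 for no effect and ±100 for the full control effect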); conditions: ME-180 AP-1-bla reporter, EGF-induced, beta-lactamase ratio, 5 h; at 7.69 µM (top of the series) unless noted
Summary of the method: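 Beta-lactamase reporter under AP-1 response element, ME-180 background. Stimulus: EC50 EGF. Compound exposure 5 h, 37 °C. Detection: CCF4, 2.5 h RT, 460/530 nm. Values: AC50 from titration.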

[3] = molecular target: Cytochrome P450 1A2 (Homo sapiens) (UniProt P05177); experiment: p450-cyp1a2 (AID 410; calls by dose curve; note: potency is the fitted concentration of half-maximal effect;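 for activity change, negative = inhibition: -100% = full effect of reference inhibitor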); conditions: recombinant CYP1A2, luciferin-ME demethylation, luminescence; series mostly up to 57 µM
Summary of the method: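 20nM CYP1A2, 100uM Luciferin-ME (=Km), 100mM KPO4; cpd 10 min RT; +NADPH regen, 60 min RT; stop/detect 20 min; luminescence. Normalized to furafylline 57 uM = full inhibition.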

[4] = NFAT Signaling Pathway (AID 444; active = well fitted curve in either direction with a large enough effect, not every such curve was filed as active;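 note: carbachol stimulus at about its EC50 of 1 µM final; % is set by controls: 0 for no effect and ±100 for the full control effect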); conditions: Jurkat NFAT-bla M1, carbachol, beta-lactamase ratio, 5 h; at 7.69 µM (top of the series) unless noted
Summary of the method: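 Jurkat cells with NFAT-driven β-lactamase reporter and co-expressed M1 receptor, stimulated with carbachol (final 1 uM, ~EC50), compound titration, 5 h at 37 °C. CCF4 loaded 1 h at RT; 460/530 nm ratio gave %activity and AC50.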

[5] = Stat Signaling Pathway (AID 446; active = well fitted curve in either direction with a large enough effect, not every such curve was filed as active;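 note: ME-180 cervical cancer cells given 40 pM IL-6 alongside compound; SIE-controlled beta-lactamase reporter measured as 460/530 nm FRET emission ratio; % is set by controls: 0 for no effect and ±100 for the full control effect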); conditions: ME-180 (cervical carcinoma) SIE beta-lactamase reporter, IL-6 stimulated, 5 h; at 7.69 µM (top of the series) unless noted
Summary of the method: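 Emission at 460 and 530 nm (excitation 405 nm) reports SIE-controlled beta-lactamase in ME-180 cells. Cells received compound with 40 pM IL-6 for 5 hrs at 37 C; data scaled between 300 pM IL-6 and 125 nM JAK-inhibitor controls.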

[6] = molecular target: Glucocorticoid receptor (Homo sapiens) (UniProt P04150); experiment: GR-GFP Redistribution (AID 450;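 active = compounds whose dose series gives a full or clear partial fitted curve of increased nuclear translocation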; note: potency is the fitted concentration of half-maximal effect); conditions: U2OS GR-GFP nuclear translocation, laser cytometry, 2 h
[7] = molecular target: Glucocorticoid receptor (Homo sapiens) (UniProt P04150); experiment: GR-EFC Redistribution (AID 451; calls by dose curve; note: potency is the fitted concentration of half-maximal effect); conditions: CHO-K1 GR-EFC translocation, beta-gal luminescence, 2 h
Summary of the method: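 CHO-K1 cells expressing nuclear EA and GR-ED fragments of b-gal; compounds titrated up to 46 uM final, 2 h at 37 C. GR nuclear translocation read as complemented b-gal luminescence after 1 h RT detection.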

[8] = molecular target: Mitogen-activated protein kinase 10 (Mus musculus) (UniProt Q61831); experiment: JNK3 AlphaScreen Assay (AID 530; active = well fitted curve in either direction with a large enough effect, not every such curve was filed as active;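 note: kinase came from lysate of stimulated human HepG2 cells; signal reports phosphorylation of biotinylated GST-cJun 1-79 at Ser73 with 10 µM ATP; % is set by controls: 0 for no effect and ±100 for the full control effect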); conditions: JNK3 lysate, c-Jun phosphorylation; series mostly up to 57.1 µM
Summary of the method: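 HepG2 lysate (IL-1b/TNFa pre-activated) + biotin-GST-cJun 1-79 + anti-pSer73 cJun; cpd titration, 15 min RT; ATP 10 uM start; Tris pH 7.6, MgCl2, DTT, vanadate; beads in EDTA buffer; AlphaScreen.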

[9] = molecular target: 3',5'-cyclic-AMP phosphodiesterase 4B (Homo sapiens) (UniProt Q07343); experiment: qHTS Assay for Inhibitors of PDE-IV (AID 607; active = well fitted activation curve with a large enough effect in the main read-out, with a control signal flat, not every such curve was filed as active; note: % of control where 0% means no effect); conditions: HEK293 ACTOne CNG channel cells, membrane potential fluorescence; series mostly up to 22.9 µM
Summary of the method: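 The readout is membrane depolarisation from a cAMP-sensing CNG channel, detected with a potential dye at ex 535/em 590. Cells were HEK293-derived (endogenous PDE-IV) at 1000 cells/well, titrated up to 22.9 uM final.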

[10] = molecular target: Cytochrome P450 3A4 (Homo sapiens) (UniProt P08684); experiment: qHTS Assay for Inhibitors and Substrates of Cytochrome P450 3A4 (AID 884); conditions: recombinant CYP3A4, Luciferin-PPXE luminescence; series mostly up to 57.1 µM; note: nearly all actives have a fitted effect of over 50% in size; note: potency is the fitted concentration of half-maximal effect
Summary of the method: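 Luminescent readout of luciferin produced by CYP3A4 (20 nM) dealkylation of Luciferin-PPXE, 25 uM (its KM). NADPH-driven reaction ran 60 min at RT after 10 min compound preincubation; data scaled to 57 uM ketoconazole as 100% inhibition.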

[11] = molecular target: Cytochrome P450 3A4 (Homo sapiens) (UniProt P08684); experiment: qHTS Assay for Activators of Cytochrome P450 3A4 (AID 885); conditions: recombinant CYP3A4, Luciferin-PPXE luminescence, 60 min; series mostly up to 57.1 µM; note: nearly all actives have a fitted effect of over 65% in size; note: potency is the fitted concentration of half-maximal effect
Summary of the method: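 Activators are scored by enhanced luminescence from CYP3A4 conversion of luciferin-PPXE (25uM, equal to KM) to luciferin, after 60 min at RT with an NADPH-regenerating system.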

[12] = qHTS Assay for Lipid Storage Modulators (AID 1519; calls by dose curve); conditions: Drosophila S3 cells, BODIPY lipid droplet/cell ratio, laser cytometry, cells loaded with oleic acid; for activity change, negative = inhibition: at 57.5 µM (top of the series)
Summary of the method: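 Cells seeded at 5,000 per well were treated with compounds over a concentration series and loaded with oleic acid (400 uM, as added). Lipid droplet fluorescence (488 nm excitation, 500-530 nm channel) was read by laser-scanning cytometry and normalized to 20 uM Triacsin C.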

[13] = molecular target: Dual specificity protein kinase CLK4 (Homo sapiens) (UniProt Q9HAZ1); experiment: qHTS Assay for Inhibitors of CDC-like Kinase 4 (Kinase-Glo Assay) (AID 1770); conditions: recombinant Clk4, Kinase-Glo ATP depletion luminescence; series mostly up to 66.7 µM; note: nearly all actives have a fitted effect of over 65% in size; note: potency is the fitted concentration of half-maximal effect
Summary of the method: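 Recombinant human Clk4 (25 nM) phosphorylated RS repeat peptide (100 uM) with 1 uM ATP in Tris pH 7.5/MgCl2/EGTA/DTT/Triton buffer for 4.5 h at room temperature. Residual ATP was quantified by Kinase-Glo luciferase luminescence.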

[14] = molecular target: Dual specificity protein kinase CLK4 (Homo sapiens) (UniProt Q9HAZ1); experiment: qHTS Assay for Inhibitors of CDC-like Kinase 4 (ADP-Glo Assay) (AID 1771); conditions: recombinant CLK4, ADP-Glo luminescence; series mostly up to 80 µM; note: nearly all actives have a fitted effect of over 70% in size; note: potency is the fitted concentration of half-maximal effect
Summary of the method: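 25 nM Clk4, 100 uM RS peptide, 1 uM ATP (final); 2 mM MgCl2, 0.5 mM EGTA, 2.5 mM DTT, 0.01% Triton X-100; 1 hr RT. ADP-Glo readout: ATP depletion 45 min, conversion/luciferase 30 min, luminescence.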

[15] = molecular target: Dual specificity protein kinase CLK4 (Homo sapiens) (UniProt Q9HAZ1); experiment: qHTS Assay for Inhibitors of CDC-like Kinase 4 (ADP-FP Assay) (AID 1795); conditions: Transcreener ADP fluorescence polarization; series mostly up to 50 µM; note: nearly all actives have a fitted effect of over 60% in size; note: potency is the fitted concentration of half-maximal effect
Summary of the method: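 Recombinant human Clk4 (6.25 nM) phosphorylated RS repeat peptide (100 uM) with 1 uM ATP in Tris pH 7.5/MgCl2/EGTA/DTT/Triton buffer for one hour. ADP was quantified by Transcreener competitive fluorescence polarization against an ADP calibration curve.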

[16] = molecular target: Ubiquitin carboxyl-terminal hydrolase 1 (Homo sapiens) (UniProt O94782); experiment: Inhibitors of USP1/UAF1: Pilot qHTS (AID 504865); conditions: purified USP1/UAF1, Ub-rhodamine cleavage fluorescence; series mostly up to 54.9 µM;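 note: rhodamine fluorescence freed from ubiquitin-rhodamine substrate followed over time; top concentration of the series differs between compounds; % is set by controls: 0 for no effect and ±100 for the full control effect; nearly all actives have a fitted effect of over 35% in size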
Summary of the method: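 USP1/UAF1 complex (1nM) preincubated with compound 15 min at room temperature, then Ub-Rho substrate (150nM final) added. Fluorescence read kinetically at 480/540 nm, 6 reads every 60 seconds. Buffer: 50mM HEPES pH 7.8, 0.5mM EDTA, 0.1 mg/ml BSA, 1mM TCEP, 0.01% Tween-20.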

[17] = Primary qHTS for small molecule stabilizers of the endoplasmic reticulum resident proteome: Secreted ER Calcium Modulated Protein (SERCaMP) assay (AID 1508630); conditions: SH-SY5Y GLuc-SERCaMP (Gaussia luciferase released on ER calcium loss) secretion, thapsigargin, luminescence; series mostly up to 38.4 µM; note: % is set by controls: 0 for no effect and ±100 for the full control effect
Summary of the method: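 The SH-SY5Y reporter protocol was run at 3 concentrations up to 38.3 uM (primary) or 11 concentrations (follow-up): 16 h compound, 100 nM thapsigargin for 4 h, then extracellular luciferase luminescence.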

[18] = molecular target: Cytochrome P450 2C9 (Homo sapiens) (UniProt P11712); experiment: qHTS Assay for Inhibitors and Substrates of Cytochrome P450 2C9 (AID 883); conditions: recombinant CYP2C9, luciferin-H luminescence, 60 min; series mostly up to 57.1 µM; note: % is set by controls: 0 for no effect and ±100 for the full control effect; nearly all actives have a fitted effect of over 60% in size
Summary of the method: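 Signal: luciferase luminescence reporting luciferin produced by CYP2C9. Conditions: 10nM enzyme, Luciferin-H 100uM at KM, 25mM KPO4, 37C, 60 min NADPH-driven reaction. Reference: 57uM sulphaphenazole as 100% inhibition.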

[19] = molecular target: Cytochrome P450 2C19 (Homo sapiens) (UniProt P33261); experiment: qHTS Assay for Inhibitors and Substrates of Cytochrome P450 2C19 (AID 899); conditions: recombinant CYP2C19, luciferin-H EGE luminescence; series mostly up to 57.1 µM; note: % is set by controls: 0 for no effect and ±100 for the full control effect; nearly all actives have a fitted effect of over 60% in size
Summary of the method: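 Signal comes from luciferase acting on luciferin released by CYP2C19-mediated hydroxylation of Luciferin-H EGE, 10uM (KM). Assay mix: 5nM enzyme, 50mM KPO4; 60 min at 37C with NADPH regeneration. Data normalized against 57uM ketoconazole.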

[20] = measured here: cell count channel max response
[21] = measured here: lipid channel max response

Sequence of 3',5'-cyclic-AMP phosphodiesterase 4B (Homo sapiens) (Q07343 whole entry, looked up): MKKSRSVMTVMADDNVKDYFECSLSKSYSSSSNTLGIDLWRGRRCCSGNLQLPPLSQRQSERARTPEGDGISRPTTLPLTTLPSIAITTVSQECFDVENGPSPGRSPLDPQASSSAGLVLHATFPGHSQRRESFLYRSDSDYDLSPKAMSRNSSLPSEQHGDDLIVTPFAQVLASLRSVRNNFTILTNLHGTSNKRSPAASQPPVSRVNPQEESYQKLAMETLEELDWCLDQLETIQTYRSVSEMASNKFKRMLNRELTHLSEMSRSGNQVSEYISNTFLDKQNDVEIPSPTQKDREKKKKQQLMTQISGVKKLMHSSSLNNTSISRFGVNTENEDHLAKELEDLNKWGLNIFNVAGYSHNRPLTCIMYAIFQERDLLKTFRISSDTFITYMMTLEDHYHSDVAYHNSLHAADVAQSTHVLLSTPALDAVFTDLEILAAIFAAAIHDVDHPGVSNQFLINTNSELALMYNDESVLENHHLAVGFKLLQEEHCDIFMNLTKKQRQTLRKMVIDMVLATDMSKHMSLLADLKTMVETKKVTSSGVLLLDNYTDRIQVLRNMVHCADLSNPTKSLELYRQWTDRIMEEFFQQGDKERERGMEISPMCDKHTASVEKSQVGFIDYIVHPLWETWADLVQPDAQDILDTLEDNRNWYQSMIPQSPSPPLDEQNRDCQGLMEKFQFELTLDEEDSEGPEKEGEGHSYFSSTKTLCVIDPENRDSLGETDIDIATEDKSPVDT
Sequence of Cytochrome P450 3A4 (Homo sapiens) (P08684 whole entry, looked up): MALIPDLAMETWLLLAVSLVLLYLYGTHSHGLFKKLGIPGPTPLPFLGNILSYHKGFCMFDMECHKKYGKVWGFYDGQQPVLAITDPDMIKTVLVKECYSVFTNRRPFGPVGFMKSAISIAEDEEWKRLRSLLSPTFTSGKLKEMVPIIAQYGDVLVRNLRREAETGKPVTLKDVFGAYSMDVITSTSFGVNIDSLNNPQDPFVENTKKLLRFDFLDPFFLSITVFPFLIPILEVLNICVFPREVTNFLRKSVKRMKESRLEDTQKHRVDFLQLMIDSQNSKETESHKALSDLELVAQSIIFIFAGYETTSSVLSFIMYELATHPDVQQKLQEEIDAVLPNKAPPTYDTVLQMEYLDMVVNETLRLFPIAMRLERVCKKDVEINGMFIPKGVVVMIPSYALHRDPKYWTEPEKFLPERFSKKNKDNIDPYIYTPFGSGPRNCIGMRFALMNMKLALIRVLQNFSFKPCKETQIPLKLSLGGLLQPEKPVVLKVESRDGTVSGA
Sequence of Dual specificity protein kinase CLK4 (Homo sapiens) (Q9HAZ1 whole entry, looked up): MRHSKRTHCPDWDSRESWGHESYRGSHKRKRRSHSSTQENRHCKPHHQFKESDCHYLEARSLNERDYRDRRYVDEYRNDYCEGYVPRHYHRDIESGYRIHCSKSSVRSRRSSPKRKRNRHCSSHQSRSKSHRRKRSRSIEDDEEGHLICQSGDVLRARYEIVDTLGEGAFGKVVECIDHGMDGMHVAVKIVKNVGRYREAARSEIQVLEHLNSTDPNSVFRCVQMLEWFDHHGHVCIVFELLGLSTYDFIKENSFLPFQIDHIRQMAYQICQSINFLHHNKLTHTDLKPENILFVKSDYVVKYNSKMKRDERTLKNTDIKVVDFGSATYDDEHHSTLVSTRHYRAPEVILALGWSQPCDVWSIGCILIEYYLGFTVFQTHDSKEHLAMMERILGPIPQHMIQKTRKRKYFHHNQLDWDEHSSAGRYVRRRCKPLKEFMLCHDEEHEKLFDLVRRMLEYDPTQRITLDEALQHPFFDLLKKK
Sequence of Glucocorticoid receptor (Homo sapiens) (P04150 whole entry, looked up, the tested form may be a part): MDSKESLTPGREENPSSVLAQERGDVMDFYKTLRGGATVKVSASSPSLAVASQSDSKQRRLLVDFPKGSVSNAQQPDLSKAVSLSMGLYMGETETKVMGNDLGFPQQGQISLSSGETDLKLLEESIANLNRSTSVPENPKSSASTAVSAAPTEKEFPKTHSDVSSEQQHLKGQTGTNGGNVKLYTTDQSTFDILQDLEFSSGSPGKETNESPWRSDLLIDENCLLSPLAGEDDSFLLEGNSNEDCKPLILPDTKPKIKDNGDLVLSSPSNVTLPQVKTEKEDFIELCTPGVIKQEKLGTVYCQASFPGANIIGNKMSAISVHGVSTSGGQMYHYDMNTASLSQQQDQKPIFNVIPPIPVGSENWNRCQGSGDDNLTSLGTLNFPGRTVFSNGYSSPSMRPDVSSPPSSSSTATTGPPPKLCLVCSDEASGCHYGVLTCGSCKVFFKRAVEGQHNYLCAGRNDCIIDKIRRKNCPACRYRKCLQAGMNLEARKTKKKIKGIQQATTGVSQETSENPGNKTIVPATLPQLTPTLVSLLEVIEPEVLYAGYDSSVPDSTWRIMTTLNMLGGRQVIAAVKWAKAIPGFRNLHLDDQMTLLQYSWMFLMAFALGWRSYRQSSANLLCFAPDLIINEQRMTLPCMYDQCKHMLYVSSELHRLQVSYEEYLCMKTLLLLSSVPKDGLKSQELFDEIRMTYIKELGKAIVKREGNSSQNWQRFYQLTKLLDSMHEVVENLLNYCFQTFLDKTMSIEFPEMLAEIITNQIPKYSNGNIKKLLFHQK
Sequence of Lysosomal acid glucosylceramidase (Homo sapiens) (P04062 whole entry, looked up): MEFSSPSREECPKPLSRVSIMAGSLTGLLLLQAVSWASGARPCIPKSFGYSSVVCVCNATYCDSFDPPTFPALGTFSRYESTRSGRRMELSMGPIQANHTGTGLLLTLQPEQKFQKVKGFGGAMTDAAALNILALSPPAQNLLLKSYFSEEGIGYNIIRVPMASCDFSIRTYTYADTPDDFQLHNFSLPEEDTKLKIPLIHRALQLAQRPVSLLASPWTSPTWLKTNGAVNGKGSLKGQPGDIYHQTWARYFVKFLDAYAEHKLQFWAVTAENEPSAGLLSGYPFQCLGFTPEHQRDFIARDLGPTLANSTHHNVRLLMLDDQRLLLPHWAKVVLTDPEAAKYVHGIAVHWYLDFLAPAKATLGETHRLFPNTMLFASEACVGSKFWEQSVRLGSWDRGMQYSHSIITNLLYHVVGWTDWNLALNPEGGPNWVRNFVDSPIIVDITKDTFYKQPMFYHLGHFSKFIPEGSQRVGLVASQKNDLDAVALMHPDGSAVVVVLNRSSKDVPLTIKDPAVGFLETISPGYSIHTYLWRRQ
Sequence of Cytochrome P450 1A2 (Homo sapiens) (P05177 whole entry, looked up): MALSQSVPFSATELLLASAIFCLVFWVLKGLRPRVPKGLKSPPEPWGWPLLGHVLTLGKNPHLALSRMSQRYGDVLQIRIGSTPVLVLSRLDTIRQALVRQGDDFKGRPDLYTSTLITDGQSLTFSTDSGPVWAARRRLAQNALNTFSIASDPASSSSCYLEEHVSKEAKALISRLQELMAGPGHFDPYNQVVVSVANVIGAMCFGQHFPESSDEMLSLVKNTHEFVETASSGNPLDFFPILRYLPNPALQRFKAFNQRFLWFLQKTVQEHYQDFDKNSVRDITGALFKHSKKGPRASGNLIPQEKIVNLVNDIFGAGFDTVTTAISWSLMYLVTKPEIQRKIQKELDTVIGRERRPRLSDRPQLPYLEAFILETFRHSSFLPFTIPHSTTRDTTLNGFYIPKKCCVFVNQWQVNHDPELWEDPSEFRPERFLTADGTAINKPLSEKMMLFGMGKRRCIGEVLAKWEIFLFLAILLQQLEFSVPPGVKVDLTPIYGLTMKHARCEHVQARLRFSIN
Sequence of Ubiquitin carboxyl-terminal hydrolase 1 (Homo sapiens) (O94782 whole entry, looked up): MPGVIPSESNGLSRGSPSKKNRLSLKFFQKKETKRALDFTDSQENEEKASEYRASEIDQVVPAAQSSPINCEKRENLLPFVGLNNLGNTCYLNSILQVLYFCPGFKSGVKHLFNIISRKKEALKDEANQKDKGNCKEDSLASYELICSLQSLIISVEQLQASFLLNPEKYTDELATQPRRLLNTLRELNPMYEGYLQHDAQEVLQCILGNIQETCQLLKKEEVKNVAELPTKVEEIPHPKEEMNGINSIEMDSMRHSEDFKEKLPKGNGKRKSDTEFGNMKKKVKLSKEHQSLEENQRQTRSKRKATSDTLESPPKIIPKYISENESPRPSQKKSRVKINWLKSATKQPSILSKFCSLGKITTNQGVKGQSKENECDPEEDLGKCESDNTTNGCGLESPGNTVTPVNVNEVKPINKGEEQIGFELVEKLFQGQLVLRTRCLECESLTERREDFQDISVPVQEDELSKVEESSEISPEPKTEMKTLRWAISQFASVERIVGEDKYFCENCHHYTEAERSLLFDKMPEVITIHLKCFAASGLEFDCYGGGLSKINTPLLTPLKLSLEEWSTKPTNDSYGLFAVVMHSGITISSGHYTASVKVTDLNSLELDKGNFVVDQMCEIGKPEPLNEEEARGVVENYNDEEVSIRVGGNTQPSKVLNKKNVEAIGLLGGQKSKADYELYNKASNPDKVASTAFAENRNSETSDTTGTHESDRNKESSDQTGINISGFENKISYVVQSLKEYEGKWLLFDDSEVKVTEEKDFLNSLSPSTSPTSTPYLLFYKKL
Sequence of Cytochrome P450 2C9 (Homo sapiens) (P11712 whole entry, looked up): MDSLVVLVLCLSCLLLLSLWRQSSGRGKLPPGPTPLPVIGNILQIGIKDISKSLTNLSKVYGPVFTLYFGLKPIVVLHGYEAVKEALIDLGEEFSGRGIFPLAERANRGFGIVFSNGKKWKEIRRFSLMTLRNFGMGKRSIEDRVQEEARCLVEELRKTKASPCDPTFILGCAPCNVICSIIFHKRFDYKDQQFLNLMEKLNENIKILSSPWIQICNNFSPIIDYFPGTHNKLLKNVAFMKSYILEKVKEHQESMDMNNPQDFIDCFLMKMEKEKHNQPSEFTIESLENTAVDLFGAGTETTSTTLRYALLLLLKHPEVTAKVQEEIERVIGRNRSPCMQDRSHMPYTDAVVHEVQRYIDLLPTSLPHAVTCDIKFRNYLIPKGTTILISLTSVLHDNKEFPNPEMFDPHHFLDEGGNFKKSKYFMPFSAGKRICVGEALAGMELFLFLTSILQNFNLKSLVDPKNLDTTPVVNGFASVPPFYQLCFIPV

Cn1c(=O)c(-c2cccc(C#N)c2)nc2cnc(Oc3ccccc3)nc21
12.2%: max response [12, 21]
inactive: Potency [1] > 11.4 µM | activity change, negative = inhibition [2] -13.9% | activity change, negative = inhibition [4] -0.708% | activity, negative = inhibition [5] 1.85% | Potency [6] > 9.22 µM | Potency [7] > 46 µM | outcome [8] | Potency [9] | Potency [10] | activity change, negative = inhibition [12] -3.03% | Potency [13] | Potency [14] | Potency [15] | Potency [16] | Potency [17]
16.1%: max response [12, 20]
active: Potency [3] 1.58 µM | Potency [11] 3.16 µM

COCCNc1ncncc1-c1c(C)noc1C
active: Potency [10] 5.01 µM
19.7%: max response [12, 20]
inactive: Potency [1] > 11.4 µM | activity change, negative = inhibition [2] 8.31% | Potency [3] | activity change, negative = inhibition [4] -1.26% | activity, negative = inhibition [5] 0.118% | Potency [6] > 46 µM | Potency [7] > 46 µM | outcome [8] | Potency [9] | activity change, negative = inhibition [18] 23.1% [at 2.29 µM] | Potency [11] | activity change, negative = inhibition [12] 3.6% | Potency [13] | Potency [14] | Potency [15] | Potency [16] | Potency [17]
24.5%: max response [12, 21]

Cc1noc(C)c1-c1cc(NC2CCNCC2)ncn1
inactive: Potency [1] > 11.4 µM | activity change, negative = inhibition [2] 8.23% | activity change, negative = inhibition [4] 8.17% | activity, negative = inhibition [5] 5.01% | Potency [6] > 46 µM | Potency [7] > 46 µM | outcome [8] | Potency [9] | activity change, negative = inhibition [18] 23.1% [at 2.29 µM] | Potency [10] | Potency [19] | activity change, negative = inhibition [12] 3.45% | Potency [13] | Potency [14] | Potency [15] | Potency [16] | Potency [17]
-14.9%: max response [12, 21]
-17.1%: max response [12, 20]
active: Potency [3] 0.126 µM

CC(=O)NCCNc1ncnc2ccc(-c3cccc(NS(C)(=O)=O)c3)cc12
inactive: Potency [1] > 11.4 µM | activity change, negative = inhibition [2] 3.51% | activity change, negative = inhibition [4] 7.81% | activity, negative = inhibition [5] 6.44% | Potency [6] > 46 µM | Potency [7] > 46 µM | outcome [8] | Potency [9] | Potency [11] | activity change, negative = inhibition [12] 1.93% | Potency [16] | Potency [17]
24.6%: max response [12, 21]
24.3%: max response [12, 20]
active: Potency [3] 15.8 µM | Potency [13] 12.6 µM | Potency [14] 12.6 µM | Potency [15] 8.91 µM
